Measured values published in the supplement of paper PMC10849652.
Targets with a hit are over-represented here; the source holds about 7,900 in all. About 0.6% of all pairs of compound and target were hits. A number with no mark means an inactive call.

Tests used:
Assay in all cases: log2 fold change, soluble protein after heating vs DMSO (PISA); higher = thermal stabilisation; K562 cells, 10 uM, 30 min; active = over 0.2 and 3.5 SD of the protein, either way, in both replicates (recomputed)
[1] = compound: CC[C@@H]1C(=O)N(C)c2cnc(Nc3ccc(C(=O)NC4CCN(C)CC4)cc3OC)nc2N1C1CCCC1
Procedure, shortened: (§1)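 K562 cells at 2×10^6 cells/mL were treated for 30 min with 10 μM compound, and aliquots were heated for 3 min over 48°C-58°C before pooling. Extraction used PBS with 0.5% NP-40 at 4°C, and soluble protein was the supernatant after 21,000xg for 90 min, measured by TMTpro 16plex LC-MS/MS with channel sums equalised. Thermal stability values, relative to control samples and from duplicates, are log2 fold changes.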

[2] = compound: CC[C@@H]1C(=O)N(C)c2cnc(Nc3ccc(C(=O)N[C@H]4CC[C@H](N5CCN(CC6CC6)CC5)CC4)cc3OC)nc2N1C(C)C [volasertib]
Procedure, shortened: as §1

[3] = compound: CC[C@H](C)N1C=C(C2=C(C=C(C=C21)C3=CN=C(C=C3)N4CCNCC4)C(=O)NCC5=C(C=C(NC5=O)C)C)C
Procedure, shortened: as §1

[4] = compound: CC[C@H](C)[C@@H](C(=O)N[C@@H]([C@@H](C)O)C(=O)N[C@@H](CC(C)C)C(=O)[C@]1(CO1)C)NC(=O)[C@H]([C@@H](C)CC)N(C)C(=O)C [epoxomicin]
Procedure, shortened: as §1

[5] = compound: CCn1c(C(=O)N(C2CC2)C2CC2)cc2c3c(ncn3C)c(Nc3cc(C)n(C)n3)nc21
Procedure, shortened: as §1

[6] = compound: CCn1cc(-c2ccnc3[nH]c(-c4cccc(CN(C)C)c4)cc23)c(-c2ccc(NC(=O)N(C)C)cc2)n1
Procedure, shortened: as §1

[7] = compound: CN(C)CC(=O)Nc1ccc2[nH]c(=O)c3ccccc3c2c1
Procedure, shortened: as §1

[8] = compound: CN(CCOC1=CC=C(C=C1)C[C@H]2C(=O)NC(=O)S2)C3=CC=CC=N3 (racemic) [rosiglitazone]
Procedure, shortened: as §1

[9] = compound: CN1C2=C(C3=C1C(=O)N(N=C3)CC4=CC(=CC=C4)N)SC(=C2)S(=O)C
Procedure, shortened: as §1

[10] = compound: CN1CCC(CNc2ccc3ncc(-c4cccc(OC(F)(F)F)c4)n3n2)CC1
Procedure, shortened: as §1

[11] = compound: CN1CCN(CCOc2cc(OC3CCOCC3)c3c(Nc4c(Cl)ccc5c4OCO5)ncnc3c2)CC1 [saracatinib]
Procedure, shortened: as §1

[12] = compound: CN1CCN(c2nc(C3=C(c4c[nH]c5ccccc45)C(=O)NC3=O)c3ccccc3n2)CC1 [sotrastaurin]
Procedure, shortened: as §1

[13] = compound: CN1CC[C@H](c2c(O)cc(O)c3c(=O)cc(-c4ccccc4Cl)oc23)[C@H](O)C1 [alvocidib]
Procedure, shortened: as §1

[14] = compound: CN1CCc2c(c3ccccc3n2Cc2ccc(C(=O)NO)cc2)C1 [Tubastatin A]
Procedure, shortened: as §1

[15] = compound: CNC(=O)C1=CC=CC=C1NC2=NC(=NC=C2Cl)NC3=C(C=C(C=C3)N4CCOCC4)OC
Procedure, shortened: as §1

[16] = compound: CNC(=O)c1ccc(Nc2ncc(C(F)(F)F)c(NCc3nccnc3N(C)S(C)(=O)=O)n2)cc1 [defactinib]
Procedure, shortened: as §1

[17] = compound: CNCc1ccc(-c2[nH]c3cc(F)cc4c3c2CCNC4=O)cc1 [rucaparib]
Procedure, shortened: as §1

[18] = compound: CNc1nc(-c2ccc3c(N)n[nH]c3c2)cc(N2C[C@@H](C(=O)NC3CCCCC3)CC[C@H]2C)n1
Procedure, shortened: as §1

[19] = compound: COC(=O)N[C@@H](C)CNc1nccc(-c2cn(C(C)C)nc2-c2cc(Cl)cc(NS(C)(=O)=O)c2F)n1 [encorafenib]
Procedure, shortened: as §1

[20] = compound: COC(=O)[C@H](CCSC)NC(=O)C1=C(C=C(C=C1)NC[C@H](CS)N)C2=CC=CC=C2
Procedure, shortened: as §1

Chain of UniProt Q9NV70 (Q9NV70 whole entry, looked up): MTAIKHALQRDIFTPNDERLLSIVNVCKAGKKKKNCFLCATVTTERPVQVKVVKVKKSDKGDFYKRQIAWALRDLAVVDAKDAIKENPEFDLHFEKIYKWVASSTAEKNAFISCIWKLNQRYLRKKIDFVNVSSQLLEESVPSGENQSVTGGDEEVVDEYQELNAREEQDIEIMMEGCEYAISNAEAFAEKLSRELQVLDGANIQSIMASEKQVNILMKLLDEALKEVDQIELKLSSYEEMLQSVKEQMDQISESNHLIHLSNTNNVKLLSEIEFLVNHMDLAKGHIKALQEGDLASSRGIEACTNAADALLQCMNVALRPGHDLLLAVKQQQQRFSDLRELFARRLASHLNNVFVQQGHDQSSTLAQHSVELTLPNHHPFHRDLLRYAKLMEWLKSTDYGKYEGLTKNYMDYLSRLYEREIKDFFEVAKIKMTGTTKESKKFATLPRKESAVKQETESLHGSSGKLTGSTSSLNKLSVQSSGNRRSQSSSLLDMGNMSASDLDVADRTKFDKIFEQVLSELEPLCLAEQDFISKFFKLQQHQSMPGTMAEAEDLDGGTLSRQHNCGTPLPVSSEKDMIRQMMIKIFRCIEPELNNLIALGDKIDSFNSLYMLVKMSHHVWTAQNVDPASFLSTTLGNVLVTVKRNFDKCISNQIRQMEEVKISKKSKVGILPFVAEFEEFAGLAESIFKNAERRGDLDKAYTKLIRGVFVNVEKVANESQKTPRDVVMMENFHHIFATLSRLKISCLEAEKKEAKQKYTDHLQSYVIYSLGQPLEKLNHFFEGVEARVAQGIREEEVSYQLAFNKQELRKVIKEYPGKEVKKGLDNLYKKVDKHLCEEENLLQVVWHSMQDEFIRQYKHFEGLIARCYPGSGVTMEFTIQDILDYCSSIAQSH
Chain of UniProt P41091 (P41091 whole entry, looked up): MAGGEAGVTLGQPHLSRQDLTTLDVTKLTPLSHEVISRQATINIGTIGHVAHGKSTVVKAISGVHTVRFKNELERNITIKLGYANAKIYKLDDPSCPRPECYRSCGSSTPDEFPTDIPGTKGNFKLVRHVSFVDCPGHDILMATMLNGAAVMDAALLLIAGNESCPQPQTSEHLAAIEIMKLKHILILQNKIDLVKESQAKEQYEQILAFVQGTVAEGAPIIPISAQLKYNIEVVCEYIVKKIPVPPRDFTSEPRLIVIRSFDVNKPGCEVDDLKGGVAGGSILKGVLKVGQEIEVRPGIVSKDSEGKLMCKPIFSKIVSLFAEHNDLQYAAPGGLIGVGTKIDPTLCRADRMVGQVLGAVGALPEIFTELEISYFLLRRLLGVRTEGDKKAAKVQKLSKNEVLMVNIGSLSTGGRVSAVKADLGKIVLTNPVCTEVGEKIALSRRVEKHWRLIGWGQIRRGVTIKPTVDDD
Chain of UniProt Q9H2U1 (Q9H2U1 whole entry, looked up): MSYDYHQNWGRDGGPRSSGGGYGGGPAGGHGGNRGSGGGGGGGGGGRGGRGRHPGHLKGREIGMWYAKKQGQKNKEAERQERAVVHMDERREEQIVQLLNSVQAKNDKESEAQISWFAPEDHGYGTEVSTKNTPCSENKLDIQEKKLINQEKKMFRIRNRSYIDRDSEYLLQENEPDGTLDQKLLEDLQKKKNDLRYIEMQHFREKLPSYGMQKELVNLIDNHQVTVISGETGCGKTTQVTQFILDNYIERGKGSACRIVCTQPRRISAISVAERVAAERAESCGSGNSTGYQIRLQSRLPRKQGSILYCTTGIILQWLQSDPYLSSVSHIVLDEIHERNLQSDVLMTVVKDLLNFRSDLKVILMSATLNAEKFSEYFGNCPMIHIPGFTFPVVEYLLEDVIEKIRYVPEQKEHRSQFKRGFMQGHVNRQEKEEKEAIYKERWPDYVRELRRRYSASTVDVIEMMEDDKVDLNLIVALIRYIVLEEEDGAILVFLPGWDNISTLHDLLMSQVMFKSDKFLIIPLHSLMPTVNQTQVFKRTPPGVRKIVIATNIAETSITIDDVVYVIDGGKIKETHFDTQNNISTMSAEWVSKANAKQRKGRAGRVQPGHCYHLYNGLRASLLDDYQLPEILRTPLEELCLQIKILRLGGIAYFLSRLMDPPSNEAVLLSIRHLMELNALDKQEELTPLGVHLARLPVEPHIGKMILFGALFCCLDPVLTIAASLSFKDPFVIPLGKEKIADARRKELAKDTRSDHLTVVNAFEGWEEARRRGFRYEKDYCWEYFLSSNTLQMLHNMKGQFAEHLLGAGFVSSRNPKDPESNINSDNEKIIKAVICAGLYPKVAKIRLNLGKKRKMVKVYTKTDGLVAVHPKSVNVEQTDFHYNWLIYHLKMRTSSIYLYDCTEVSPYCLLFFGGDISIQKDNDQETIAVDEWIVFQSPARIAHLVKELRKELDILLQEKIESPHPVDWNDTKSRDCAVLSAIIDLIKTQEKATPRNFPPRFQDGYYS
Chain of UniProt Q9BSJ8 (Q9BSJ8 whole entry, looked up): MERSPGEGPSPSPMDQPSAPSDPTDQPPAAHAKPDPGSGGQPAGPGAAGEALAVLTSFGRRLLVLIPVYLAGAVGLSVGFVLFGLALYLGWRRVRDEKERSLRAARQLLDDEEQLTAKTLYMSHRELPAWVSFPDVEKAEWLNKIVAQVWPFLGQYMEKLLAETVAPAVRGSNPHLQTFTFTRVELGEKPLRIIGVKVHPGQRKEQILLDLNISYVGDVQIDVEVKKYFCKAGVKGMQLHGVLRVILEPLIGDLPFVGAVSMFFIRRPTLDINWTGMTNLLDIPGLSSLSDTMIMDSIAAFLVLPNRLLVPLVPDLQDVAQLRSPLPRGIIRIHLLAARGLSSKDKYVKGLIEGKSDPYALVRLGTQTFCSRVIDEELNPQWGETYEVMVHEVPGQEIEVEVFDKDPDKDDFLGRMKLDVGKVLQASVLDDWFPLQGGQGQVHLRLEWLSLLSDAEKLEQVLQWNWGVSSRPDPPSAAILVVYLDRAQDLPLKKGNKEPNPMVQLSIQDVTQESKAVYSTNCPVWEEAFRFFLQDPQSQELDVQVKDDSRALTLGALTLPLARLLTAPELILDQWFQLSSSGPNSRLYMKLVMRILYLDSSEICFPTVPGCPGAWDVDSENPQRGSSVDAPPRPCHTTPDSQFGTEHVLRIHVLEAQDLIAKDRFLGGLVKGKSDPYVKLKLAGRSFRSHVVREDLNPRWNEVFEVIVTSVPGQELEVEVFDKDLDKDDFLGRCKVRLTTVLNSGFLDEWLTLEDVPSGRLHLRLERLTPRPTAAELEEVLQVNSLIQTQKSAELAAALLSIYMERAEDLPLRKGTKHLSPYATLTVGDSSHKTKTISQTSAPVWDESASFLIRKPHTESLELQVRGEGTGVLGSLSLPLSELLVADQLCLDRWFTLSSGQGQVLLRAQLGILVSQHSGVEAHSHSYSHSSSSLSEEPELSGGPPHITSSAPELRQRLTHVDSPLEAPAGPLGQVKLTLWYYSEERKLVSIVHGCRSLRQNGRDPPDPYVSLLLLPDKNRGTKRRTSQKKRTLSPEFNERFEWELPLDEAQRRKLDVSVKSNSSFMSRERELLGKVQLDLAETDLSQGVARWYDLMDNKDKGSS
Chain of UniProt Q5QP82 (Q5QP82 whole entry, looked up): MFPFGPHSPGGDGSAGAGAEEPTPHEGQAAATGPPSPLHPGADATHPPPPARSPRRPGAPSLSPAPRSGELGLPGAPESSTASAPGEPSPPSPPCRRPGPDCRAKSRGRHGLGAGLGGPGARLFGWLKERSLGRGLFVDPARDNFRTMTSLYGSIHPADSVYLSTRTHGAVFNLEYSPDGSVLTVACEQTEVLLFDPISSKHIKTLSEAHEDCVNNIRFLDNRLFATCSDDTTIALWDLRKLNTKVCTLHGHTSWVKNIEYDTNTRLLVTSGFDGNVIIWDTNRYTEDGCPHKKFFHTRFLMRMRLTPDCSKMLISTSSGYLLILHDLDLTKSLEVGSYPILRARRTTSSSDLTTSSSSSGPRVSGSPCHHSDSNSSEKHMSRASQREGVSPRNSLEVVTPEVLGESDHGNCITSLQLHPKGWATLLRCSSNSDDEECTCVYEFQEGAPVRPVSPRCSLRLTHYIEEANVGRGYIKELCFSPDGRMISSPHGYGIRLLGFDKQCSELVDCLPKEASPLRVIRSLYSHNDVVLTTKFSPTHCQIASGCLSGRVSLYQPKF
Chain of UniProt P49366 (P49366 whole entry, looked up): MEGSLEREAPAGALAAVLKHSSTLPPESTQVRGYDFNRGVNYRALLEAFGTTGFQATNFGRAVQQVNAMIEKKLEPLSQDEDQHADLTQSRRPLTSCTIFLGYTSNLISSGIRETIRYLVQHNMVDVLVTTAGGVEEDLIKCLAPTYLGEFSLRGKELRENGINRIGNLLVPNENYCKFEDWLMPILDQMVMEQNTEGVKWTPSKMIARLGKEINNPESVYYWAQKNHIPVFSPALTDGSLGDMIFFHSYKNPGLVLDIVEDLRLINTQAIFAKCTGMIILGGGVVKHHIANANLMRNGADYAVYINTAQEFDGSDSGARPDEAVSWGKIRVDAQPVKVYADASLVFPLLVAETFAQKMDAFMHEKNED
Chain of UniProt Q9GZT9 (Q9GZT9 whole entry, looked up): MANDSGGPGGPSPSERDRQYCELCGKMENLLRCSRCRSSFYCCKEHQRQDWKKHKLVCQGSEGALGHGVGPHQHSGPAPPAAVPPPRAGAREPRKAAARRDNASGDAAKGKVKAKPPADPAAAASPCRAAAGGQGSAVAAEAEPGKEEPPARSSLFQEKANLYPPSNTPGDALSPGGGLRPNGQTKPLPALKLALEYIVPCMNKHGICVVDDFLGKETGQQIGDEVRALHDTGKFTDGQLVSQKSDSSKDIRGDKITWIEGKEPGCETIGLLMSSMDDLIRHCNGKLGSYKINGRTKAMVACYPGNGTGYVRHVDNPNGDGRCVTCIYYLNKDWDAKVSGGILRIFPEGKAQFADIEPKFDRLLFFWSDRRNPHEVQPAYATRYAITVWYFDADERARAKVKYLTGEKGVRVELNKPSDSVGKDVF
Chain of UniProt P00374 (P00374 whole entry, looked up): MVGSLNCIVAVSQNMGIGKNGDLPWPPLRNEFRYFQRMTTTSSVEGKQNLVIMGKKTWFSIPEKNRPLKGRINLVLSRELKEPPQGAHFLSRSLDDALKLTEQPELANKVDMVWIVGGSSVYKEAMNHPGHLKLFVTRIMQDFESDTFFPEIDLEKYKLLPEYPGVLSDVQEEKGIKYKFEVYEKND

Row | Target | log2 fold change [1] | log2 fold change [2] | log2 fold change [3] | log2 fold change [4] | log2 fold change [5] | log2 fold change [6] | log2 fold change [7] | log2 fold change [8] | log2 fold change [9] | log2 fold change [10] | log2 fold change [11] | log2 fold change [12] | log2 fold change [13] | log2 fold change [14] | log2 fold change [15] | log2 fold change [16] | log2 fold change [17] | log2 fold change [18] | log2 fold change [19] | log2 fold change [20]
1 | FAM50A (UniProt Q14320) | -0.158 | -0.258 (active) | 0.06 | 0.058 | -0.022 | 0.053 | 0.029 | 0.001 | -0.07 | -0.052 | 0.11 | -0.119 | -0.064 | 0.029 | 0.056 | -0.203 | -0.027 | 0.08 | 0.055 | -0.023
2 | ESYT1 isoform 2 (UniProt Q9BSJ8) | 0.007 | -0.37 | 0.099 | 0.026 | -0.09 | 0 | 0.033 | 0.045 | 0.063 | 0.115 | -0.148 | -0.208 | -0.05 | 0.031 | -0.034 | -0.043 | 0.154 | 0.099 | 0.175 | -0.099
3 | EGLN1 (UniProt Q9GZT9) | 0.117 | -0.001 | 0.048 | 0.078 | -0.011 | -0.004 | 0.007 | 0.035 | -0.006 | -0.052 | -0.01 | -0.074 | -0.003 | -0.296 (active) | 0.065 | -0.027 | 0.114 | 0.03 | 0.001 | 0.002
4 | EEF1AKNMT (UniProt Q8N6R0) | -0.082 | -0.564 (active) | 0.111 | 0.012 | -0.038 | 0.134 | 0.092 | 0.022 | 0.075 | -0.095 | -0.063 | -0.174 | -0.039 | -0.004 | 0.063 | -0.068 | 0.115 | 0.059 | 0.095 | -0.182
5 | DHFR (UniProt P00374) | 0.002 | -0.11 | 0.088 | -0.013 | -0.101 | -0.077 | 0.091 | 0.046 | 0.113 | 1.64 (active) | -0.193 | 1.66 (active) | 0.215 | 1.77 (active) | -0.115 | -0.109 | 0.39 | 0.036 | 0.109 | -0.059
6 | DHX36 (UniProt Q9H2U1) | 0.11 | 0.059 | 0.002 | -0.032 | -0.009 | 0.032 | -0.032 | -0.015 | 0.086 | -0.027 | -0.014 | 0.021 | 0.122 | 0.048 | -0.041 | 0.171 | 0.187 | 0.03 | 0.095 | 0.011
7 | EIF3J (UniProt O75822) | -0.061 | 0.005 | 0.011 | 0.055 | 0 | 0.001 | -0.008 | 0.019 | -0.061 | 0.226 | -0.042 | -0.028 | 0.006 | -0.005 | 0.019 | 0.019 | -0.072 | -0.037 | -0.008 | -0.029
8 | DCAF13 (UniProt Q9NV06) | 0.134 | 0.26 | 0.03 | -0.24 | 0.038 | 0.132 | -0.166 | -0.112 | 0.195 | 0.136 | -0.027 | 0.001 | 0.214 | 0.094 | 0.074 | 0.165 | 0.19 | 0.045 | 0.07 | 0.029
9 | ECH1 (UniProt Q13011) | 0.019 | 0.276 | 0.024 | 0.036 | -0.032 | -0.021 | 0.023 | 0.052 | -0.041 | 0.694 (active) | -0.037 | 0.727 (active) | 0.053 | 0.519 (active) | 0.122 | -0.023 | -0.012 | -0.031 | -0.035 | -0.024
10 | DCAF10 (UniProt Q5QP82) | -0.003 | 0.029 | -0.038 | -0.102 | -0.049 | -0.018 | -0.043 | -0.015 | -0.026 | 0.022 | 0.09 | 0.021 | -0.011 | -0.094 | -0.018 | -0.009 | -0.083 | 0.007 | 0.052 | 0
11 | DFFB (UniProt O76075) | 0.049 | 0.036 | 0.104 | 0.039 | -0.057 | 0.028 | -0.036 | 0 | -0.074 | -0.01 | 0.017 | 0.052 | -0.038 | 0.07 | 0.009 | 0.024 | 0.049 | -0.016 | -0.019 | 0.033
12 | DHPS (UniProt P49366) | 0.045 | 0.028 | 0.001 | 0.046 | -0.002 | 0.014 | -0.012 | -0.01 | -0.017 | -0.049 | 0.087 | 0.043 | -0.013 | 0.005 | -0.026 | -0.027 | -0.018 | -0.053 | -0.012 | -0.011
13 | F5 (UniProt P12259) | -0.06 | 0.105 | -0.018 | -0.125 | 0.163 | -0.048 | -0.09 | -0.054 | 0.141 | -0.009 | -0.003 | 0.139 | 0.134 | -0.076 | 0.133 | 0.081 | -0.079 | -0.068 | 0.037 | 0.039
14 | DNM2 (UniProt P50570) | -0.013 | -0.015 | 0.043 | 0.029 | -0.002 | -0.091 | 0.037 | 0.05 | -0.044 | -0.349 (active) | -0.028 | 0.043 | -0.074 | 0 | -0.027 | -0.02 | 0.035 | 0.029 | 0.009 | -0.03
15 | EIF2S3 (UniProt P41091) | 0.076 | 0.073 | 0.026 | -0.144 | 0.009 | 0.055 | -0.034 | -0.02 | 0.068 | 0.049 | -0.016 | 0 | 0.057 | -0.006 | -0.02 | 0.114 | 0.124 | 0.033 | 0.04 | -0.002
16 | EXOC1 (UniProt Q9NV70) | -0.219 | -0.44 | 0.077 | -0.012 | -0.081 | 0.023 | 0.084 | 0.115 | 0.1 | -0.319 | 0.013 | -0.249 | -0.04 | 0.038 | -0.002 | -0.074 | 0.172 | 0.066 | 0.06 | -0.081
